The record followed here is PubChem BioAssay (EPA / NIEHS).

Experiment [1] in a line: CCTE_Shafer_MEA_dev_firing_rate_mean: CCTE's Neural Network Formation Assay for Mean Firing Rate, Shafer Lab (AID 2284031). The method, boiled down: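 Spike frequency (spikes/recording length, averaged over active electrodes) was recorded on days 5, 7, 9 and 12 and collapsed to AUC; rat cortical cultures received compound continuously over 12 days of network development.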

Experiment [2] is described as follows: CCTE_Shafer_MEA_dev_per_burst_spike_percent: CCTE's Neural Network Formation Assay for Percent of Spikes in a Burst, Shafer Lab (AID 2284032). The method, boiled down: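 Value is trapezoidal AUC over recordings on days 5, 7, 9 and 12 of the well-mean fraction of spikes falling in single-electrode bursts; rat cortical cultures exposed continuously from plating, treatment renewed DIV 5 and 9, fitted downward against DMSO.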

A short description of experiment [3]: CCTE_Shafer_MEA_dev_active_electrodes_number: CCTE's Neural Network Formation Assay for Number of Active Electrodes, Shafer Lab (AID 2284040; active = hit-call score of the fitted dose curve at least 0.9, where 1 is the maximum;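 note: potency for loss of active electrodes versus DMSO so lower counts are hits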). The method, boiled down:
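Counts electrodes per well firing at least 5 spikes/min, recorded on days 5, 7, 9 and 12 in rat cortical cultures dosed continuously from plating (treatment refreshed DIV 5, 9). Value is the area under the curve over recordings, fitted downward relative to DMSO.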

Experiment [4] is described as follows: CCTE_Shafer_MEA_dev_burst_rate: CCTE's Neural Network Formation Assay for Burst Rate, Shafer Lab (AID 2284042). In a few lines: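 Cells plated, treated day 0; recorded DIV 5, 7, 9, 12; fed and re-treated DIV 5, 9. Endpoint: bursts per recording time, active-electrode well mean, trapezoidal AUC, fitted in decreasing direction against DMSO baseline.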
Experiment [5] is described as follows: CCTE_Shafer_MEA_dev_bursting_electrodes_number: CCTE's Neural Network Formation Assay for Number of Bursting Electrodes, Shafer Lab (AID 2284043; active = hit-call score of the fitted dose curve at least 0.9, where 1 is the maximum;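 note: potency is for loss of bursting electrodes relative to DMSO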). In a few lines: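 Number of electrodes reaching ≥1 burst every 2 min was recorded at DIV 5, 7, 9 and 12 and collapsed as trapezoidal area under the curve. Cultures were rat cortical neurons on MEA plates, dosed continuously from plating with medium and treatment refreshed on DIV 5 and 9.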

Experiment [6] is described as follows: CCTE_Shafer_MEA_dev_burst_duration_mean: CCTE's Neural Network Formation Assay for Mean Burst Duration, Shafer Lab (AID 2284045). In a few lines:
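Mean single-electrode burst duration (first to last spike), averaged over bursting electrodes per well, then integrated as area-under-curve across recordings at days 5, 7, 9 and 12. Rat cortical cultures on MEAs, compound present from plating, refreshed at feeds.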

A short description of experiment [7]: CCTE_Shafer_MEA_dev_interburst_interval_mean: CCTE's Neural Network Formation Assay for Mean Interburst Interval, Shafer Lab (AID 2284046).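 Note: well-mean interburst interval of bursting electrodes as AUC over four recording days; curve fitted for decrease in interburst interval relative to DMSO.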 The method, boiled down:
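Developing rat cortical networks on 48-well MEAs receive compound from the day of plating. Burst intervals from each active electrode are averaged per well, and AUC over the recording days is fitted in the negative direction against DMSO.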

Experiment [8] can be described thus: CCTE_Shafer_MEA_dev_inter_network_spike_interval_mean: CCTE's Neural Network Formation Assay for Mean Inter-network Spike Interval, Shafer Lab (AID 2284047). In a few lines: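 Rat cortical cultures, 1.5 x 10^5 cells/well on 48-well MEA plates; continuous exposure days 0–12, medium and compound refreshed DIV 5, 9. Mean time between consecutive network-spike peaks; AUC across DIV 5/7/9/12; DMSO baseline, negative fitting direction.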

A short description of experiment [9]: CCTE_Shafer_MEA_dev_network_spike_number: CCTE's Neural Network Formation Assay for Number of Network Spikes, Shafer Lab (AID 2284048).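 Note: synchronized bursts across electrodes counted on days 5 7 9 12 and integrated as AUC.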 In a few lines: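 Number of network spikes (coordinated firing across electrodes) recorded on days 5, 7, 9 and 12 and summarised as area under the curve. Rat cortical cultures on MEA, continuous compound exposure with full medium/treatment exchange at DIV 5 and 9.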

The nature of experiment [10]: CCTE_Shafer_MEA_dev_network_spike_peak: CCTE's Neural Network Formation Assay for Mean Number of Electrodes in Network Spike, Shafer Lab (AID 2284049).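 Note: fitted for loss of signal meaning fewer electrodes in network spikes than DMSO.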 The method, boiled down:
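Rat cortical primary culture, 1.5 x 10^5 cells/well, 48-well MEA (16 electrodes/well). Dosing day 0 through DIV 12, full media/compound exchange DIV 5, 9. AxIS adaptive spike detection; AUC over days 5/7/9/12; loss-of-signal vs DMSO.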

Experiment [11] in a line: CCTE_Shafer_MEA_dev_spike_duration_mean: CCTE's Neural Network Formation Assay for Mean Spike Duration, Shafer Lab (AID 2284051). In a few lines: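 Readout is the average length of network spikes, clustered firing across electrodes, summed over DIV 5, 7, 9 and 12 as area under the curve. Neurons from rat cortex developed networks on MEA plates under continuous 12-day exposure.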

Experiment [12] in a line: CCTE_Shafer_MEA_dev_network_spike_duration_std: CCTE's Neural Network Formation Assay for Standard Deviation of Network Spike Duration, Shafer Lab (AID 2284052).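 Note: hits are decreases in network spike duration SD versus DMSO vehicle.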 In a few lines:
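Read-out is the trapezoidal area-under-the-curve across recordings made on days 5, 7, 9 and 12, fitted in the negative direction against DMSO baseline. Neurons were primary rat cortical cells treated from day 0, with treatment renewed at each feed.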

Experiment [13] can be described thus: CCTE_Shafer_MEA_dev_per_network_spike_spike_number_mean: CCTE's Neural Network Formation Assay for Mean Number of Spikes in a Network Spike, Shafer Lab (AID 2284053). The method, boiled down:
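Continuous twelve-day exposure of developing rat cortical networks grown over 16 microelectrodes per well; spontaneous firing is captured at four time points, and the per-network-spike spike number is integrated over development by trapezoidal AUC.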

A short description of experiment [14]: CCTE_Shafer_MEA_dev_per_network_spike_spike_percent: CCTE's Neural Network Formation Assay for Percent of Spikes in a Network Spike, Shafer Lab (AID 2284054). In a few lines: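 Metric: fraction of spikes falling in a 0.05 s window at network-spike peaks. Recordings were made on days 5, 7, 9 and 12 and collapsed by trapezoidal AUC. Cultures were rat cortical neurons on MEA plates, dosed continuously from plating, re-dosed at media changes.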

The nature of experiment [15]: UKN5_HCS_SBAD2_cell_viability: Viability Assessment in the University of Konstanz (UKN) Leist Lab Neurite Outgrowth Assay in human iPSC-derived immature Dorsal Root Ganglia Neurons (UKN5) (AID 2284056). In a few lines:
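iPSC-derived immature peripheral neurons (SBAD2) seeded on Matrigel with CHIR99021, SU5402 and DAPT, dosed 1 h later for 24 h. Viability from Hoechst H-33342 and calcein-AM live staining, high-content imaging; bidirectional fit versus DMSO.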

A short description of experiment [16]: CCTE_Shafer_MEA_dev_LDH: CCTE's Lactate Dehydrogenase Assay for Cytotoxicity in the Neural Network Formation Assay, Shafer Lab (AID 2284068; active = hit-call score of the fitted dose curve at least 0.9, where 1 is the maximum;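 note: exposure for twelve days from plating with re-dosing on DIV 5 and 9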). In a few lines: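 Cytotoxicity companion to network-formation recordings: rat cortical neurons received compound over 12 days of development, re-dosed at DIV 5 and 9 feeds. Viability was inferred from LDH enzyme activity relative to DMSO.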

Experiment [17] can be described thus: UKN5_HCS_SBAD2_neurite_outgrowth: University of Konstanz (UKN) Leist Lab Neurite Outgrowth Assay in human iPSC-derived immature Dorsal Root Ganglia Neurons (UKN5) (AID 2284070). To be noted: actives raise or lower the signal. In a few lines: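 Neurite area from calcein-AM high-content images after 24 h exposure (staining included), with H-33342 for viability, fitted both directions against DMSO. Cells: thawed immature SBAD2 peripheral neurons, 100.000 cells/cm2, with CHIR99021, SU5402, DAPT; dosing 1 h after seeding.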

The structures appear in SMILES notation. Results filed as inconclusive are left out. The source made the active and inactive calls. Rule for the calls, unless noted: active = hit-call score of the fitted dose curve at least 0.9, where 1 is the maximum; inactive = score below 0.9.

For orientation: AC50 means the concentration at which the activity in the assay is half-maximal. With `C[n+]1ccc(-c2ccccc2)cc1`, the call in experiment [1], in experiment [2], in [4], in [6], in experiment [7] and in [8] was inactive. Further, the call in experiment [9], in [11], in experiment [12], in experiment [13], in [14] and in [15] was inactive. For the same molecule, the molecule was classed as inactive in experiment [17]. Moreover, the AC50 in [3] is 4.33 µM (active); in experiment [5], 4.7 µM (active); in experiment [10], 6.52 µM (active); in [16], 4.7 µM (active).
